In PubChem BioAssay (Tox21):
A number with no mark means an inactive call. The source made the active and inactive calls. Calls come from the whole dose curve; as a rule, active = well fitted curve in the direction sought with a large enough effect in the repeat runs; inconclusive = weak or mixed curves; inactive = flat fitted curve, though single readings scatter. Positions of bridges follow the written chain, without caps; N, C: chain ends. Non-standard residues stand in square brackets, D forms with d. Residues, ends and D or L forms follow the SMILES beside them. *: point of attachment. X1 = CC[C@@H](C)[C@@H](N)C1=N[C@H](C(=O)*)CS1; d(aIle) = CC[C@H](C)[C@@H](N)C(=O)O; dOrn = NCCC[C@@H](N)C(=O)O
% is set by controls: 0 for no effect and ±100 for the full control effect.

Test: qHTS assay to test for compound auto fluorescence at 590 nm (red) in HEK293 cell free culture (AID 720683)
Conditions: cell-free medium autofluorescence, Ex540/Em590 red; series mostly up to 46 µM; fluorescence, % of fluorescent control: at the top concentration
Outline: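 Tox21 10K library compounds were pinned into cell-free DMEM with 10% FBS and fluorescence was read at excitation 540 nm. Activity is expressed as Rose Bengal sodium equivalency.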
With CCN1CCCC1CNC(=O)c1cc(S(=O)(=O)CC)ccc1OC (stereo unspecified) the outcome was “inactive”.
With Nc1nc(NC2CC2)c2ncn([C@@H]3C=C[C@@H](CO)C3)c2n1 the “fluorescence, % of fluorescent control” value was 0.0159%.
With Cc1cc(N)c2ccccc2[n+]1CCCCCCCCCC[n+]1c(C)cc(N)c2ccccc21 the “fluorescence, % of fluorescent control” value was -0.0427% [at 18.6 µM].
With CC[C@@H](C)[C@H](N)C(=O)O the “fluorescence, % of fluorescent control” value was -0.243%.
For CCCCCCCCCCCCN1CCCC1=O, the “fluorescence, % of fluorescent control” value was 0.0222% [at 91.3 µM].
For CC1(C)C[C@@H]1C(=O)N/C(=C\CCCCSC[C@H](N)C(=O)O)C(=O)O, the outcome was “inactive”.
For CC12CCC(C[N+](C)(CCC[N+](C)(C)C)C1)C2(C)C (stereo unspecified), the “fluorescence, % of fluorescent control” value was 0.364%.
For CC(C)(COP(=O)(O)OP(=O)(O)OC[C@H]1O[C@@H](n2cnc3c(N)ncnc32)[C@H](O)[C@@H]1OP(=O)(O)O)C(O)C(=O)NCCC(=O)NCCS (stereo partly specified), the “fluorescence, % of fluorescent control” value was 0.229%.
In the case of O=C1c2ccccc2-c2n[nH]c3cccc1c23, the “fluorescence, % of fluorescent control” value is reported as 0.727%.
With CCOC(=O)Cc1ccc(-c2ccccc2)cc1 the “fluorescence, % of fluorescent control” value was -0.0271%.
In the case of CC(=O)O[C@H]1C[C@@H]2CC[C@@H]3[C@H](CC[C@@]4(C)[C@H]3C[C@H]([N+]3(C)CCCCC3)[C@@H]4OC(C)=O)[C@@]2(C)C[C@@H]1[N+]1(C)CCCCC1, the “fluorescence, % of fluorescent control” value is reported as 0.0174%.
With O=C1c2c(O)cccc2[C@H]([C@@H]2O[C@H](CO)[C@@H](O)[C@H](O)[C@H]2O)c2cc(CO)cc(O)c21 the outcome was “inactive”.
In the case of O=C(O)CCCC/C=C(\c1ccccc1)c1cccnc1, the “fluorescence, % of fluorescent control” value is reported as -0.0556%.
With CC[C@@H](C)[C@@H](N)C1=N[C@H](C(=O)N[C@@H](CC(C)C)C(=O)N[C@@H](CCC(=O)O)C(=O)N[C@@H](C(=O)N[C@@H]2CCCCNC(=O)[C@@H](CC(N)=O)NC(=O)[C@@H](CC(=O)O)NC(=O)[C@@H](Cc3cnc[nH]3)NC(=O)[C@@H](Cc3ccccc3)NC(=O)[C@@H]([C@H](C)CC)NC(=O)[C@@H](CCCN)NC2=O)[C@@H](C)CC)CS1 (X1-LE[d(aIle)][dK][dOrn][dI][dF][dH][dD][dN]; lactam 4-C) the outcome was “inactive”.
For NC(=S)NS(=O)(=O)c1ccc(N)cc1, the “fluorescence, % of fluorescent control” value was -0.364%.
In the case of CO[C@H]1C[C@@H]2CC[C@@H](C)[C@@](O)(O2)C(=O)C(=O)N2CCCC[C@H]2C(=O)O[C@H]([C@H](C)C[C@@H]2CC[C@@H](O)[C@H](OC)C2)CC(=O)[C@H](C)C=C(C)[C@@H](O)[C@@H](OC)C(=O)[C@H](C)C[C@H](C)/C=C/C=CC=C1C, the outcome is reported as “inactive”.
For CC(=O)[C@]1(O)Cc2c(O)c3c(c(O)c2[C@@H](O[C@H]2C[C@H](N)[C@H](O)[C@H](C)O2)C1)C(=O)c1ccccc1C3=O, the “fluorescence, % of fluorescent control” value was 8.02%.
For C=CC[N+]1([C@H]2C[C@H]3[C@@H]4CC[C@H]5C[C@H](O)[C@@H](N6CCOCC6)C[C@]5(C)[C@H]4CC[C@]3(C)[C@H]2OC(C)=O)CCCC1, the “fluorescence, % of fluorescent control” value was -0.313%.
In the case of CCc1ncnc2cc(OC)c(OC)cc12, the “fluorescence, % of fluorescent control” value is reported as 0.104%.
In the case of C=CC1=C(C(=O)O)N2C(=O)[C@@H](NC(=O)/C(=N\O)c3csc(N)n3)[C@H]2SC1 (stereo in doubt), the outcome is reported as “inactive”.
In the case of CC(=O)N[C@@H](C=O)[C@H](O)[C@H](O)[C@@H](O)CO, the outcome is reported as “inactive”.
In the case of CNCC(=O)N[C@@H](CCCN=C(N)N)C(=O)N[C@H](C(=O)N[C@@H](Cc1ccc(O)cc1)C(=O)N[C@H](C(=O)N[C@@H](Cc1cnc[nH]1)C(=O)N1CCC[C@H]1C(=O)N[C@@H](C)C(=O)O)C(C)C)C(C)C, the “fluorescence, % of fluorescent control” value is reported as 0.392%.
With CCCOC(=O)c1ccccc1O the “fluorescence, % of fluorescent control” value was -0.126%.
In the case of CC(C)(S)C(=O)N[C@@H](CS)C(=O)O, the outcome is reported as “inactive”.
For CCCCCCCC/C=C\CCCCCCCC(=O)N(CCO)CCO, the “fluorescence, % of fluorescent control” value was 0.0674% [at 91.3 µM].
In the case of Oc1ccc(Cl)cc1C1CCCC1, the “fluorescence, % of fluorescent control” value is reported as -0.0067% [at 91.3 µM].
With O=C(O)/C=C/C(=O)Nc1ccc(S(=O)(=O)Nc2nccs2)cc1 the “fluorescence, % of fluorescent control” value was 0.107%.
With N#Cc1c(N(CC(=O)O)CC(=O)O)sc(C(=O)O)c1CC(=O)O the “fluorescence, % of fluorescent control” value was -0.758%.
With N[C@@H](Cc1ccc(O)c(O)c1)C(=O)O the “fluorescence, % of fluorescent control” value was 0.139%.
For CC(C)c1ccc2sc3ccccc3c(=O)c2c1, the “fluorescence, % of fluorescent control” value was -0.266% [at 91.3 µM].

Test: qHTS assay to test for compound auto fluorescence at 590 nm (red) in HepG2 cell free culture (AID 720684)
Conditions: cell-free medium autofluorescence, red 540/590 nm; series mostly up to 46 µM; fluorescence, % of Rose Bengal: at the top concentration
Outline: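 Measured in medium alone (MEM containing 10% FBS) following pintool addition of compound; emission at 590 nm with 540 nm excitation, referenced to Rose Bengal sodium.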
With CN1[C@@H](CC(=O)c2ccccc2)CCC[C@H]1C[C@H](O)c1ccccc1 the “fluorescence, % of Rose Bengal” value was -0.199%.
With Cc1cc(N)c2ccccc2[n+]1CCCCCCCCCC[n+]1c(C)cc(N)c2ccccc21 the “fluorescence, % of Rose Bengal” value was 0.0044% [at 18.6 µM].
With CC[C@@H](C)[C@H](N)C(=O)O the “fluorescence, % of Rose Bengal” value was 0.516%.
For CCCCCCCCCCCCN1CCCC1=O, the “fluorescence, % of Rose Bengal” value was 0.0212% [at 91.3 µM].
For CC12CCC(C[N+](C)(CCC[N+](C)(C)C)C1)C2(C)C (stereo unspecified), the “fluorescence, % of Rose Bengal” value was -0.0312%.
For CC(C)(COP(=O)(O)OP(=O)(O)OC[C@H]1O[C@@H](n2cnc3c(N)ncnc32)[C@H](O)[C@@H]1OP(=O)(O)O)C(O)C(=O)NCCC(=O)NCCS (stereo partly specified), the “fluorescence, % of Rose Bengal” value was -0.041%.
In the case of O=C1c2ccccc2-c2n[nH]c3cccc1c23, the “fluorescence, % of Rose Bengal” value is reported as -0.219%.
For CCOC(=O)Cc1ccc(-c2ccccc2)cc1, the “fluorescence, % of Rose Bengal” value was -0.301%.
With CC(=O)O[C@H]1C[C@@H]2CC[C@@H]3[C@H](CC[C@@]4(C)[C@H]3C[C@H]([N+]3(C)CCCCC3)[C@@H]4OC(C)=O)[C@@]2(C)C[C@@H]1[N+]1(C)CCCCC1 the “fluorescence, % of Rose Bengal” value was 0.0371%.
With CS(=O)(=O)c1ccc([C@@H](CC2CCCC2)C(=O)Nc2cnccn2)cc1Cl the “fluorescence, % of Rose Bengal” value was 0.0777% [at 91.3 µM].
For O=C1c2c(O)cccc2[C@H]([C@@H]2O[C@H](CO)[C@@H](O)[C@H](O)[C@H]2O)c2cc(CO)cc(O)c21, the outcome was “inactive”.
For CC1CCCCN1CCCOC(=O)c1ccccc1 (stereo unspecified), the “fluorescence, % of Rose Bengal” value was -0.0811%.
In the case of CC[C@@H](C)[C@@H](N)C1=N[C@H](C(=O)N[C@@H](CC(C)C)C(=O)N[C@@H](CCC(=O)O)C(=O)N[C@@H](C(=O)N[C@@H]2CCCCNC(=O)[C@@H](CC(N)=O)NC(=O)[C@@H](CC(=O)O)NC(=O)[C@@H](Cc3cnc[nH]3)NC(=O)[C@@H](Cc3ccccc3)NC(=O)[C@@H]([C@H](C)CC)NC(=O)[C@@H](CCCN)NC2=O)[C@@H](C)CC)CS1 (X1-LE[d(aIle)][dK][dOrn][dI][dF][dH][dD][dN]; lactam 4-C), the outcome is reported as “inactive”.
For CO[C@H]1C[C@@H]2CC[C@@H](C)[C@@](O)(O2)C(=O)C(=O)N2CCCC[C@H]2C(=O)O[C@H]([C@H](C)C[C@@H]2CC[C@@H](O)[C@H](OC)C2)CC(=O)[C@H](C)C=C(C)[C@@H](O)[C@@H](OC)C(=O)[C@H](C)C[C@H](C)/C=C/C=CC=C1C, the outcome was “inactive”.
With C=CC[N+]1([C@H]2C[C@H]3[C@@H]4CC[C@H]5C[C@H](O)[C@@H](N6CCOCC6)C[C@]5(C)[C@H]4CC[C@]3(C)[C@H]2OC(C)=O)CCCC1 the “fluorescence, % of Rose Bengal” value was 0.0605%.
With CCc1ncnc2cc(OC)c(OC)cc12 the “fluorescence, % of Rose Bengal” value was 0.0124%.
In the case of C=CC1=C(C(=O)O)N2C(=O)[C@@H](NC(=O)/C(=N\O)c3csc(N)n3)[C@H]2SC1 (stereo in doubt), the outcome is reported as “inactive”.
With CC(=O)N[C@@H](C=O)[C@H](O)[C@H](O)[C@@H](O)CO the outcome was “inactive”.
For CNCC(=O)N[C@@H](CCCN=C(N)N)C(=O)N[C@H](C(=O)N[C@@H](Cc1ccc(O)cc1)C(=O)N[C@H](C(=O)N[C@@H](Cc1cnc[nH]1)C(=O)N1CCC[C@H]1C(=O)N[C@@H](C)C(=O)O)C(C)C)C(C)C, the “fluorescence, % of Rose Bengal” value was -0.478%.
In the case of CC(C)(S)C(=O)N[C@@H](CS)C(=O)O, the outcome is reported as “inactive”.
In the case of CCCCCCCC/C=C\CCCCCCCC(=O)N(CCO)CCO, the “fluorescence, % of Rose Bengal” value is reported as 0.4% [at 91.3 µM].
With Oc1ccc(Cl)cc1C1CCCC1 the “fluorescence, % of Rose Bengal” value was 0.0203% [at 91.3 µM].
In the case of Nc1ccc(N)c([N+](=O)[O-])c1, the “fluorescence, % of Rose Bengal” value is reported as -0.542% [at 91.3 µM].
In the case of N#Cc1c(N(CC(=O)O)CC(=O)O)sc(C(=O)O)c1CC(=O)O, the “fluorescence, % of Rose Bengal” value is reported as 0.0859%.
In the case of N[C@@H](Cc1ccc(O)c(O)c1)C(=O)O, the “fluorescence, % of Rose Bengal” value is reported as -0.137%.
For CC(C)c1ccc2sc3ccccc3c(=O)c2c1, the “fluorescence, % of Rose Bengal” value was -0.193% [at 91.3 µM].
